# From PubChem BioAssay
# The source made the active and inactive calls.
# Experiments:
# [1] = adipocyte viability effects, profiling panel, cell-based, 3T3-L1 adipocytes, calcein-AM fluorescence, 48 h, basal (AID 1163); details: 3T3-L1 adipocytes viability, higher = more signal
# [2] = HepG2 cell viability effects, profiling panel, calcein-AM fluorescence, 48 h, basal (AID 1164); details: higher = more signal
# [3] = MM1S cell viability effects, profiling panel, calcein-AM fluorescence, 48 h, basal (AID 1165); details: higher = more signal;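 also: viability of MM1S multiple myeloma cells under basal unstimulated conditions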
# [4] = basal RPMI8226 viability, no added stimulus, profiling panel, cell-based, calcein-AM fluorescence, 48 h, PK04 Diversity Set (AID 1166); details: RPMI8226 myeloma viability, higher = more signal;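 also: cells grown under basal conditions without added stimulus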
# [5] = basal HepG2 mitochondrial membrane potential changes, profiling panel, cell-based, JC-1 fluorescence, 24 h, 100 nL compound (AID 1167); details: higher = more signal
# [6] = basal 3T3-L1 adipocyte mitochondrial potential changes, profiling panel, cell-based, JC-1 fluorescence, 3T3-L1 adipocytes, 24 h, 100 nL compound (AID 1168); details: JC-1 mitochondrial fluorescence, higher = more signal, called active from +8 up or from −8 down
# [7] = basal RPMI8226 mitochondrial membrane potential changes, profiling panel, cell-based, JC-1 fluorescence, 24 h, 100 nL compound (AID 1169); details: RPMI8226 myeloma, JC-1 mitochondrial potential fluorescence, higher = more signal
# [8] = basal MM1S mitochondrial membrane potential changes, profiling panel, cell-based, JC-1 fluorescence, 24 h, 100 nL compound (AID 1170); details: higher = more signal
# [9] = A549 lung cancer cell viability effects, profiling panel, resazurin fluorescence, 24 h, PK04 Diversity Set (AID 1171); details: higher = more signal, called active from +8 up or from −8 down
# [10] = HepG2 liver cancer cell viability effects, profiling panel, resazurin fluorescence, 24 h, PK04 Diversity Set (AID 1172); details: higher = more signal
# [11] = basal S. cerevisiae growth modulation, no modifier, primary screen, OD600, strain BY4716, 24 h, basal condition (AID 1173); details: OD600, 24 h, higher = more signal, called active from +8 up or from −8 down
# [12] = MM1S myeloma cell viability, profiling panel, resazurin fluorescence, basal, 24 h, PK04 Diversity Set (AID 1174); details: higher = more signal, called active from +8 up or from −8 down;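 also: MM1S multiple myeloma cell line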
# [13] = target: Dihydroorotate dehydrogenase (quinone), mitochondrial (Plasmodium falciparum (isolate 3D7)) (UniProt Q08210); experiment: PfDHODH enzyme inhibitors, primary screen, biochemical, C-terminal His tag, absorbance 600 nm (AID 1175); details: DCIP absorbance 600 nm, higher = more signal, called active from +8 up or from −8 down;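 also: recombinant parasite enzyme with a five histidine tag at its C terminus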
# [14] = S. cerevisiae RM11-1a growth modifiers, primary screen, strain RM11-1a, OD600, basal, 24 h (AID 1177); details: OD600, 24 h, higher = more signal, called active from +8 up or from −8 down;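 also: cultures grown under basal conditions with no added stressor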
# [15] = E. coli acrAB mutant growth effects, primary screen, E. coli filamentation inducers, strain DRC39, OD650, 24 h (AID 1178); details: higher = more signal, called active from +8 up or from −8 down;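 also: growth measured as culture turbidity by optical density at 650 nm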
# [16] = E. coli acrAB mutant growth effects, primary screen, E. coli filamentation inducers, strain DRC39, OD650, 48 h (AID 1179);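 also: screen aims at cell division blockers that make cells filament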; details: E. coli DRC39 delta-acrAB growth, higher = more signal, called active from +8 up or from −8 down
# [17] = RPMI8226 myeloma cell viability, profiling panel, resazurin fluorescence, basal, 24 h, PK04 Diversity Set (AID 1180); details: higher = more signal;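 also: RPMI8826 multiple myeloma cell line at 5000 cells per well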
# [18] = target: E3 ubiquitin-protein ligase XIAP (Homo sapiens) (UniProt P98170); experiment: XIAP binders, primary screen, biophysical, small-molecule microarray, fluorescence 635 nm (AID 1181); details: small-molecule microarray binding, higher = more signal;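 also: score merges 667 nm emission and signal to noise over triplicate slides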
# [19] = system: XIP peptide (Xip251-270) binding; experiment: small-molecule binders of XIP peptide, primary screen, biochemical, small-molecule microarray, fluorescence 635/667 nm, 0.1 µg/mL protein (AID 1182); details: fluorescent protein binding, 635 nm, higher = more signal, called active from +8 up or from −8 down
# [20] = system: XIP peptide (Xip251-270); experiment: small-molecule binders of XIP peptide, primary screen, biochemical, small-molecule microarray, fluorescence 635/667 nm, 0.5 µg/mL protein (AID 1183); details: small-molecule microarray binding, fluorescence 635 nm; higher = more signal
# E3 ubiquitin-protein ligase XIAP (Homo sapiens), sequence (P98170 whole entry, looked up): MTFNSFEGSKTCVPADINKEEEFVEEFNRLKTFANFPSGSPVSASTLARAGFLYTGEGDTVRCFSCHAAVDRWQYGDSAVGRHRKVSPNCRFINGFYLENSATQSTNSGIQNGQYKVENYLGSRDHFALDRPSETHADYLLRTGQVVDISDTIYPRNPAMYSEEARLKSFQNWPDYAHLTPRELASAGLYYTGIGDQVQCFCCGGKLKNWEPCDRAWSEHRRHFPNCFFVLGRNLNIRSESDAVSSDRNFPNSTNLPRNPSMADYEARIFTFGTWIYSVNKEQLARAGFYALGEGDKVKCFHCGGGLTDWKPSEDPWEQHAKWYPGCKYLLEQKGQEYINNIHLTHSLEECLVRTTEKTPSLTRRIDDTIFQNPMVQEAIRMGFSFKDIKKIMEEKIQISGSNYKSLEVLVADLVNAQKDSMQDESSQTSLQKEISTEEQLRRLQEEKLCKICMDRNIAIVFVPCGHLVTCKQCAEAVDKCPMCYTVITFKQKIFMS
# Dihydroorotate dehydrogenase (quinone), mitochondrial (Plasmodium falciparum (isolate 3D7)), sequence (Q08210 whole entry, looked up): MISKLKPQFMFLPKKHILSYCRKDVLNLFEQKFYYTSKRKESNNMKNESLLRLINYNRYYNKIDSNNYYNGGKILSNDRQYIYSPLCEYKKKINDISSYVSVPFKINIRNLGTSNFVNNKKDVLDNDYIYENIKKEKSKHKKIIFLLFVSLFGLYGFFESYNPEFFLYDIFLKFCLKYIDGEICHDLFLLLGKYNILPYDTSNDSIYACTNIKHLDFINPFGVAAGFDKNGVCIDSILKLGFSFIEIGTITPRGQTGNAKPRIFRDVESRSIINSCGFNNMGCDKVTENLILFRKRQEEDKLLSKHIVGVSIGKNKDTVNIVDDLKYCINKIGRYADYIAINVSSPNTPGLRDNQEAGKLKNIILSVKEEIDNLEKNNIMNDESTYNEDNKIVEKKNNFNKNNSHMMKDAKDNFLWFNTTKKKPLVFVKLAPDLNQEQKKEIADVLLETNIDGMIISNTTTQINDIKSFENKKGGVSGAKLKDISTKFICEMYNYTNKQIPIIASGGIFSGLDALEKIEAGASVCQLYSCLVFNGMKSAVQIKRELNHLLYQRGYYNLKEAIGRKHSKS
SMILES,z-score [1],z-score [2],z-score [3],z-score [4],z-score [5],z-score [6],z-score [7],z-score [8],z-score [9],z-score [10],z-score [11],z-score [12],composite z-score [13],z-score [14],z-score [15],z-score [16],z-score [17],composite z-score [18],composite z-score [19],composite z-score [20]
CCOC(=O)C[C@H]1[C@H](OC(=O)Cc2ccc3c(c2)OCO3)[C@@H](NC(=O)c2ccc3ccccc3c2)c2cc(OCCCO)ccc2N1C(=O)c1ccc2ccccc2n1,0.898,1.94,-0.144,0.934,2.77,3.13 (inactive),0.319,1.64,1.09 (inactive),1.36,-1.73 (inactive),-0.0816 (inactive),0.623 (inactive),-4.07 (inactive),1.23 (inactive),0.0331 (inactive),-0.375,0.128,0.467 (inactive),-0.275
COCCCNC(=O)[C@@]1(Cc2ccccc2CN=[N+]=[N-])COC(c2ccc(OCCCO)cc2)=N1,1.08,0.501,-2.46,-0.77,0.287,1.33 (inactive),-0.724,-0.376,0.616 (inactive),1.8,-1.66 (inactive),0.0645 (inactive),-0.49 (inactive),0.493 (inactive),2 (inactive),1.61 (inactive),0.693,-0.0525,1.94 (inactive),0.866
CCOC(=O)C[C@H]1[C@H](OC(=O)c2ccc(-c3ccccc3)cc2)[C@@H](NC(=O)C2CCCCC2)c2cc(OCCCO)ccc2N1C(=O)c1ccc2ccccc2n1,1.25,-0.0303,0.881,0.179,2.69,1.82 (inactive),-0.953,0.717,1.02 (inactive),1.24,-0.275 (inactive),1.22 (inactive),0.478 (inactive),-1.33 (inactive),1.56 (inactive),0.999 (inactive),0.509,0.158,0.29 (inactive),0.0417
C=C(/C(=C/C[C@H](OC(=O)c1ccncc1)c1cccc(OCCO)c1)c1cc(C(=O)OC)ccc1OC)C(C)C,1.7,-0.712,-0.026,0.566,2.15,0.746 (inactive),0.0166,0.343,2.01 (inactive),0.731,-0.177 (inactive),1.8 (inactive),-0.494 (inactive),-1.06 (inactive),1.17 (inactive),0.196 (inactive),0.987,-0.153,0.236 (inactive),0.256
CCCNC(=O)[C@@H]1c2ccccc2C(=O)N(Cc2cc(C(F)(F)F)cc(C(F)(F)F)c2)[C@H]1c1ccc(CO)cc1,1.6,0.174,-0.298,-1,1.4,-0.652 (inactive),0.188,1.01,0.741 (inactive),0.397,-0.367 (inactive),1.52 (inactive),0.754 (inactive),0.288 (inactive),1.06 (inactive),-0.625 (inactive),1.63,-0.374,0.133 (inactive),0.219
Cc1ccc(S[C@]2(C(=O)NCC(C)C)CC(=O)N(C(C)C)[C@@H]2c2ccc(CO)cc2)cc1,2.25,-1.49,0.623,-0.954,0.34,-0.446 (inactive),0.134,0.381,0.443 (inactive),-0.784,0.225 (inactive),1.13 (inactive),-0.052 (inactive),-1.24 (inactive),1.49 (inactive),0.719 (inactive),0.687,-0.0481,-0.467 (inactive),-0.284
CC(C)C(CO)N1C(=O)[C@@H]2C3C(=O)OCCC/C=C\[C@H]3OC23C=CCN(C(C)C)C(=O)[C@@H]13 (stereo not given in full),0.492,-0.345,0.239,-0.0156,0.271,-0.0599 (inactive),-0.524,1.05,0.735 (inactive),0.997,-0.953 (inactive),0.814 (inactive),-0.848 (inactive),-1.36 (inactive),1.66 (inactive),1.26 (inactive),1.53,-0.269,0.528 (inactive),-0.501
NC(=O)NCC#Cc1ccc2c(c1)[C@]1(C(=O)N2)[C@H](c2ccc(OCCO)cc2)N2[C@H](c3ccccc3)[C@H](c3ccccc3)OC(=O)[C@H]2[C@@H]1C(=O)Nc1nc2ccccc2s1,1.17,-0.348,-0.285,1.55,-3.12,2.65 (inactive),-0.999,-1.68,0.641 (inactive),0.0219,1.44 (inactive),1.33 (inactive),-0.212 (inactive),3.21 (inactive),0.606 (inactive),0.681 (inactive),1.2,-0.0398,0.245 (inactive),-0.587
O=C(NO)[C@]1(Cc2ccccc2)N=C(c2ccc(OCCCO)cc2)O[C@@H]1c1ccccc1,1.33,1.18,1.87,-0.459,1.59,1.3 (inactive),-0.737,1.02,1.02 (inactive),1.47,-2.78 (inactive),1.41 (inactive),0.461 (inactive),-4.43 (inactive),2.26 (inactive),2.18 (inactive),0.963,0.0402,-0.592 (inactive),-1.32
CCN(CC)c1ccc(N2CC=CC34O[C@@H]5C=CCOC(=O)[C@@H]5[C@H]3C(=O)N(C(C)CO)[C@@H]4C2=O)cc1 (stereo not given in full),0.754,0.0598,1.15,-0.262,0.469,0.382 (inactive),-0.809,0.907,0.924 (inactive),0.878,-0.746 (inactive),1.3 (inactive),-0.393 (inactive),-0.0464 (inactive),1.7 (inactive),1.31 (inactive),0.587,-0.0277,0.149 (inactive),-1.73
CC(C)(C)OC(=O)CC[C@]1(C(=O)NCc2ccccc2)COC(c2ccc(OCCCO)cc2)=N1,0.978,-0.346,0.614,0.554,-0.0474,0.186 (inactive),-0.291,0.931,1.72 (inactive),0.931,-1.67 (inactive),1.65 (inactive),-1.28 (inactive),-1.23 (inactive),1.38 (inactive),0.233 (inactive),1.57,0.141,1.45 (inactive),0.0144
COC(=O)C1=CC(c2ccc(CO)cc2)=CC(C2CC2)N(C)C=C1C(=O)OC (stereo not given),1.31,0.295,1.07,-0.503,1.47,0.935 (inactive),0.515,1.12,0.419 (inactive),0.578,-2.82 (inactive),0.833 (inactive),-0.782 (inactive),-3.29 (inactive),0.983 (inactive),1.28 (inactive),0.842,-0.0388,1.8 (inactive),-0.407
C=CCN1C(=O)[C@]2(O[C@H](CCn3cc([C@H](O)c4ccccc4)nn3)[C@@H]([Si](C)(C)c3ccc(OC)cc3)[C@@H]2C)c2cc(N3CCOC3=O)ccc21,3.08,-0.812,-1.98,-2.86,3.15,2.62 (inactive),-0.906,-0.286,-2.25 (inactive),-1.22,-0.506 (inactive),-0.72 (inactive),-0.175 (inactive),0.58 (inactive),1.84 (inactive),1.06 (inactive),-1.23,-0.0721,0.865 (inactive),-0.0533
C=CC[C@@]1(C(=O)NCc2ccccc2)N=C(c2ccc(OCCCO)cc2)O[C@@H]1c1ccccc1,0.791,-1.01,-2.93,-4.46,0.0411,1.84 (inactive),-1.23,0.199,0.0074 (inactive),0.547,-2.16 (inactive),-0.47 (inactive),-0.904 (inactive),-1.23 (inactive),0.254 (inactive),-0.124 (inactive),-1.48,1.49,0.624 (inactive),0.784
COc1ccc([Si](C)(C)[C@H]2[C@H](CC(=O)N(CCO)Cc3ccccc3)O[C@@]3(C(=O)N(Cc4cccc(N5C(=O)COc6ccccc65)c4)c4ccccc43)[C@@H]2C)cc1,0.446,-0.647,-0.945,-2.66,0.502,1.2 (inactive),-0.943,-0.397,-0.899 (inactive),0.0785,0.337 (inactive),-1.48 (inactive),-0.149 (inactive),2.62 (inactive),2.07 (inactive),2.13 (inactive),-2.97,0.0727,1.65 (inactive),0.727
CC(C)C(=C=CC[C@H](O)c1ccc(OCCO)cc1)C[C@H](O)COCc1ccccc1,0.475,-0.822,-3.38,-3.77,0.296,0.371 (inactive),-0.625,-1.36,0.515 (inactive),0.657,-3.15 (inactive),-1.83 (inactive),-1.09 (inactive),1.04 (inactive),1.35 (inactive),0.883 (inactive),-0.0676,-0.0233,0.941 (inactive),0.0727
O=C1c2ccccc2[C@](Cc2ccccc2I)(C(=O)O)[C@H](c2ccc(CO)cc2)N1Cc1ccccc1Cl,1,-0.504,-0.089,-1.18,-0.172,0.571 (inactive),-0.565,0.295,0.177 (inactive),0.722,-2.78 (inactive),1.34 (inactive),-0.812 (inactive),-1.29 (inactive),-0.0031 (inactive),-0.11 (inactive),0.601,-0.148,0.8 (inactive),0.507
